This is an account of results in ChEMBL document CHEMBL3433997, “St. Jude Leishmania screening dataset” (2016).

Holding throughout (type): functional
Test [1] concerns the target Solute carrier family 2, facilitated glucose transporter member 1 (Homo sapiens) (UniProt P11166). Briefly: ST_JUDE_LEISH: Cytotoxicity at 2uM final concentration against transgenic Leishmania Mexicana promastigotes LmGLUT1 that are glucose transport deficient and complemented with the human glucose transporter GLUT1. Activity is measured by DNA content using SYBR green in vitro.

The target in test [2] is Hexose transporter 1 (Plasmodium falciparum) (UniProt O97467). Briefly: ST_JUDE_LEISH: Cytotoxicity at 2uM final concentration against transgenic Leishmania Mexicana promastigotes LmPfHT that are glucose transport deficient and complemented with the Plasmodium falciparum hexose transporter. Activity is measured by DNA content using SYBR green in vitro.
The target in test [3] is Glucose transporter (Leishmania mexicana) (UniProt O61059). Put plainly: ST_JUDE_LEISH: Cytotoxicity at 2uM final concentration against transgenic Leishmania Mexicana promastigotes LmGT2 that are glucose transport deficient and complemented with the L. Mexicana glucose transporter 2. Activity is measured by DNA content using SYBR green in vitro.

Structures are written as SMILES.

Chain of Solute carrier family 2, facilitated glucose transporter member 1 (Homo sapiens) (P11166 whole entry): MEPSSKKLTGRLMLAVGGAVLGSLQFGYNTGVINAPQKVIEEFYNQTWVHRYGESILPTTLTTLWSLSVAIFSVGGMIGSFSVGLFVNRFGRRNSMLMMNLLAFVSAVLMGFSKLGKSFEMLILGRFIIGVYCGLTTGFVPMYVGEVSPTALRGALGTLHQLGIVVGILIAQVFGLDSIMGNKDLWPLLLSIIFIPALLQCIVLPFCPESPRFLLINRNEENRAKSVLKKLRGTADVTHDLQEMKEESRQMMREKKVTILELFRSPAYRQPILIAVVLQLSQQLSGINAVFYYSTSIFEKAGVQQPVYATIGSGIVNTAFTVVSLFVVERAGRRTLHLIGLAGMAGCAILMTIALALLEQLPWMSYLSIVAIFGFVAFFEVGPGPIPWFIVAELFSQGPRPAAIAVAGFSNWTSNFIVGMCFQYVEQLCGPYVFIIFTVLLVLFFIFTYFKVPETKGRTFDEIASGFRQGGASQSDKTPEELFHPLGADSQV

Consider `CC(C)Cc1nc2nc(N)nc(N)c2cc1C(C)C`, for which the inhibition in test [1] worked out at 1.84%; in test [2], 4.17%; in test [3] it was 1.5%.

For the compound `CC1CCCC(NCc2c(O)ccc3ccccc23)C1` (stereo not drawn), the inhibition in test [1] stood at 3.58%; in test [2] it was 3.22%; in test [3], 3.69%.

On to `CCCCc1cc(NCc2ccncc2)nc(Nc2ccc(C)cc2)n1`, for which the figures for the inhibition in test [1], in test [2] and in test [3] were 15.4%, 5.93% and 2.33%, respectively.

Consider `CN1CCN(c2ccnc3ccc(NC(=O)Nc4cccc5c(-c6ccncc6)cccc45)cc23)CC1`, for which the inhibition in test [1] was -0.27%; in test [2], -0.42%; in test [3] it was 0.32%.

On to `c1ccc2c3c(ccc2c1)Sc1c(ccc2ccccc12)N3`, for which the inhibition in test [1] stood at 6.27%; in test [2], 5.61%; in test [3], 5.33%.

`Cc1cc2c(cc1C(F)(F)F)N(C(=O)Nc1cccc(C(=O)NC3CCN(Cc4ccccc4)CC3)c1)CC2`: the inhibition came out at 2.13% in test [1], 3.38% in test [2] and 3.16% in test [3].

Consider `Cc1cc(-c2ccc(CNC3CCN(C)CC3)cc2)ccc1S(=O)(=O)NCc1ccccc1`, for which the inhibition worked out at 3.29% in test [1], 3.32% in test [2] and 1.14% in test [3].

Regarding `COc1cc(Nc2nccc(-c3c(-c4cccc(NC(=O)c5c(F)cccc5F)c4)nn4ncccc34)n2)cc(OC)c1OC`, the inhibition stood at 12.1% in test [1], 16.6% in test [2] and 6.39% in test [3].

For `Fc1ccc2[nH]c(-c3cccc(-c4ccc(CN5CCN(c6cnccn6)CC5)cc4)c3)nc2c1`, the inhibition in test [1] worked out at 14.3%; in test [2], 12.5%; in test [3], 8.14%.

With `CC(C)[C@H](NC(=O)c1c(CN2CCC(N3CCCCC3)CC2)c(-c2ccccc2)nc2cc(O)ccc12)c1ccccc1`, the results for the inhibition in test [1], in test [2] and in test [3] were 2.26%, 1.22% and 0.91%, respectively.

Take `COc1ccc(CNCc2ccccc2)cc1-c1ccc(S(=O)(=O)NCCN2CCCC2)c(F)c1`: the inhibition in test [1] worked out at 18.3%; in test [2], 13%; in test [3], 10.7%.

On to `Cc1cccc2nc(-c3cccc(-c4cccc(CN5CCC(CO)CC5)c4)c3)[nH]c12`, for which the inhibition in test [1] turned out to be 9.53%; in test [2] it was 8.91%; in test [3] it was 8.87%.

With `O=C(NCCc1ccccc1)N(Cc1cccc(-c2ccc(CNC3CCCC3)cc2)c1)C1CCN(Cc2ccccc2)CC1`, the inhibition in test [1] worked out at 13.9%; in test [2] it was 13.2%; in test [3], 11.2%.

As for `O=C(COc1ccccc1Cl)N1CCc2cc3nccc(N4CCN5CCC[C@H]5C4)c3cc21`, the inhibition in test [1] amounted to 6.5%; in test [2], 5.14%; in test [3], 6.01%.

Regarding `CC1(C)[C@H]2CC[C@@H](CNc3nc(NCC(=O)Nc4ccc5ccccc5c4)nc(N4CCC(N5CCCC5)CC4)n3)[C@@H]1C2`, the inhibition in test [1] was found to be 0.95%; in test [2], 2.52%; in test [3], 2.89%.

Turning to `CC[C@H](C)CNC(=O)c1ccc(-c2cccc(CN3CCC(N4CCCC4)CC3)c2)nc1`, the inhibition in test [1] came out at 0.61%; in test [2] it was 0.29%; in test [3] it was 0.34%.

As to `CC1CN(Cc2cccc(F)c2)CCN1c1ccc(NC(=O)c2cccs2)cc1` (stereo not drawn), the figures for the inhibition in test [1], in test [2] and in test [3] were -0.87%, -1.57% and -2.09%, respectively.

For `Cc1cccc2nc(-c3ccc(-c4cccc(NC(=O)C(C)CN(C)C)c4)cc3)[nH]c12` (stereo not drawn), the values for the inhibition in test [1], in test [2] and in test [3] were 8.52%, 7.83% and 3.93%, respectively.

As to `O=C(NCCN1CCCC1)c1ccc(-c2ccc(-c3nc4cc(C(F)(F)F)ccc4[nH]3)s2)cc1`, the values for the inhibition in test [1], in test [2] and in test [3] were 3.7%, 2.28% and 3.38%, respectively.

As to `O=C(Nc1ccc(Cl)cc1)NC1CCN(CCCCCNC(=O)C2CC2c2ccc(Cl)c(Cl)c2)CC1` (stereo not drawn), the inhibition in test [1] is 9.93%; in test [2] it was 9.43%; in test [3], 7.34%.

Take `C=CCC1OC(=O)c2cc(OC)cc(OC)c21` (stereo not drawn): the inhibition in test [1] is 89.1%; in test [2] it was 84.4%; in test [3], 86.9%.

Turning to `CCOc1ccc2c(=NN=Cc3ccc(OC)c(OC)c3)cc(C)[nH]c2c1`, the values for the inhibition in test [1], in test [2] and in test [3] were 4.95%, 3.84% and -0.04%, respectively.

Take `Cc1cccc2nc(-c3ccc(-c4ccc(CN5CCN(CC6CCCN(C)C6)CC5)cc4)s3)[nH]c12` (stereo not drawn): the inhibition worked out at 8.45% in test [1], 21.1% in test [2] and 8.04% in test [3].

With `N=C(N)Nc1nc(-c2cccc(NC(=O)NCCc3c[nH]c4ccc(OCc5ccccc5)cc34)c2)cs1`, the results for the inhibition in test [1], in test [2] and in test [3] were 0.6%, 1.4% and 0.56%, respectively.

`Oc1ccc2c(c1CNC1CCCCC1)CCCC2`: the inhibition in test [1] was determined as 5.27%; in test [2], 3.89%; in test [3] it was 4.96%.

Take `CC(=O)c1cccc(NC(=O)C2c3ccccc3C(=O)N(CC(C)C)C2c2cccs2)c1` (stereo not drawn): the inhibition in test [1] is -0.21%; in test [2] it was 0.13%; in test [3] it was 0.19%.

On to `CN(CCCN(C)c1cc(NC(=O)c2ccc(F)cc2)ccn1)Cc1cccc(O)c1`, for which the inhibition in test [1] was -1.12%; in test [2] it was -0.11%; in test [3], -0.03%.

For the compound `N=C(N)NN=Cc1c2ccc(Cl)cc2c(Cl)c2ccc(Cl)cc12`, the inhibition turned out to be 83.8% in test [1], 23.8% in test [2] and 61.9% in test [3].

In the case of `O=C(Nc1cccc(-c2ccc(-c3nc4cc(C(F)(F)F)ccc4[nH]3)s2)c1)c1cccnc1`, the inhibition stood at 4.93% in test [1], 4.73% in test [2] and 4.16% in test [3].

Turning to `N=c1n(Cc2ccccc2)c2ccccc2n1CC(O)c1ccc(Cl)cc1` (stereo not drawn), the inhibition amounted to 1.36% in test [1], 2.09% in test [2] and 1.14% in test [3].

`O=C(/C=C/c1ccc(Cl)c(Cl)c1)NCCCCCCN1CCCN(C(=O)Nc2ccc(C(F)(F)F)cc2)CC1`: the inhibition amounted to 2.54% in test [1], 2.95% in test [2] and 2.88% in test [3].

For the compound `COc1ccc(F)cc1-c1ccccc1CNC(=O)CN(C)S(=O)(=O)c1cc(C)cc(Cl)c1C`, the inhibition in test [1] came out at 1.17%; in test [2] it was 1.94%; in test [3] it was 0.93%.

For the compound `Cc1cc(N(CCO)CCCN2CCCCC2)nc(Nc2ccc(Cl)cc2)n1`, the inhibition in test [1] is 1.77%; in test [2], 1.35%; in test [3], 2.41%.

With `O=C(Cn1c(CCc2cccc(F)c2F)cc(=O)c2ccccc21)N(CCN1CCCC1)Cc1ccc(-c2ccc(C(F)(F)F)cc2)cc1`, the inhibition in test [1] worked out at 1.56%; in test [2], 2.33%; in test [3], 2.03%.

For `CCc1ccc(NC(=O)C=NNC(=N)N)cc1`, the inhibition stood at 1.51% in test [1], 1.46% in test [2] and 1.17% in test [3].

Consider `COc1cccc(C2(c3cccc(OC)c3)N=C(N)N(CCCc3ccccc3)C2=O)c1`, for which the inhibition in test [1] is -0.49%; in test [2] it was -0.23%; in test [3], -2.44%.

In general, inhibition refers to the relative decrease from the control value, in per cent.
